The list is not random: actives were taken first. Their share in the collection is about 8.1%.
ELG1 repair inh – blocks ELG1-dependent DNA repair in HEK293T cells; Potency, µM (titrated, usually from 46.1 µM), actives largely listed as inhibitors; AID 504467; hit rate 2.3% among 330,000; HEK293T ELG1-luciferase reporter, luminescence, 16 h; DNA damage induced by 5-fluorouridine; further: nearly all actives have a fitted effect of over 55% in size
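Reporter activity after DNA damage by 5-fluorouridine is monitored. Compound-treated cells incubate 16 hr at 37 °C, then ONE-Glo is added for 30 min before luminescence reading.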
SW480 rerep – inducers of DNA re-replication in SW480 colon cancer cells; Potency, µM (doses to about 46.1 µM), hits mostly activators; hit rate 1.8% among 340,000; SW480 DNA re-replication, Hoechst DNA content imaging, 48 h; further: nearly all actives have a fitted effect of over 55% in size
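Cells (250 per well) received 23 nL compound or DMSO by pin tool and were kept 48 hr at 37 C, 5% CO2. Nuclei were then stained with Hoechst for 40 min and scanned for DNA content.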
KB-3-1 cytotox – kills parental KB-3-1 adenocarcinoma cells; KB-3-1 viability, CellTiter-Glo ATP luminescence, 72 h; hit rate 1.4% among 400,000; Potency, µM (series often up to 46.1 µM), usual class: cytotoxic; AID 1347075; further: nearly all actives have a fitted effect of over 60% in size
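Luminescent ATP read-out (CellTiter-Glo) measures survival of drug-naive KB-3-1 cells after 72 h compound exposure at 37 °C. Titration series was screened from lowest to highest concentration, with DMSO vehicle plates as background controls.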
MCF10A rerep – inducers of DNA re-replication in MCF 10A breast cells; hit rate 2.9% among 350,000; Potency, µM (top dose mostly 46.1 µM), most hits filed as activators; MCF 10A DNA re-replication, Hoechst nuclear intensity, 48 h; further: nearly all actives have a fitted effect of over 50% in size
KB-V1 MDR tox – KB-V1 MDR subline cytotoxicity; hit rate 3.4% among 400,000; KB-V1 MDR cells viability, CellTiter-Glo, 72 h; AID 1347076; Potency, µM (series often up to 46.1 µM), usual class: cytotoxic; further: nearly all actives have a fitted effect of over 60% in size
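Following 72 h at 37 degrees C with compound, KB-V1 cell viability was read by CellTiter-Glo luminescence, medium being phenol-red-free DMEM plus 10% FBS; concentration-response parameters came from normalized, curve-fitted qHTS data.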
Numbers stand for hits; n = inactive; u = inconclusive; x = no result shown. The call rests on the fitted dose curve; in most records, active means well fitted curve in the direction sought with a large enough effect; inconclusive means small, poorly fitted or top-dose-only effect, or another doubt; inactive means no such curve, though single readings can be large; an effect the other way counts as inactive or inconclusive.

SMILES	ELG1 repair inh	SW480 rerep	KB-3-1 cytotox	MCF10A rerep	KB-V1 MDR tox
COc1ccc(CNC(=O)O[C@H]2Cn3c(=O)ccc(=O)n3[C@@H]3CN(S(=O)(=O)c4ccc(C)cc4)C[C@]23O)cc1OC	x	x	n	x	n
N#Cc1c(NC(=O)C2CCCO2)sc2c1CCCCCC2 (configuration not stated)	u	u	n	u	18µM
COc1ccc(Br)cc1CN1CCC(N2CCCC2)CC1	n	u	n	23µM	n
CCOc1ccc(NC(=O)N2CCC(n3nnc4cc(C)ccc43)CC2)cc1	u	15µM	n	n	u
Cc1cccn2c(=O)c3cc(C(=O)NCC4CCCO4)c(=N)n(C4CCCC4)c3nc12 (configuration not stated)	n	18µM	n	u	n
CCn1c(SCCC(=O)Nc2ccccc2)nnc1-c1ccc(OC)cc1	n	n	n	n	u
Cc1ccc(-c2c3c(=O)n(C)c(=O)n(C)c3c3c(C)nc4ccccc4n23)cc1	x	x	n	x	n
O=C1CCCC2=C1C(c1ccc(O)cc1)c1c(ccc3ccccc13)N2 (configuration not stated)	n	u	n	16µM	n
Nc1ccc2c(c1)C(=NO)c1cc([N+](=O)[O-])ccc1-2	x	10µM	n	n	n
O=C(COc1ccc(-c2nnc(N3CCCCC3)c3ccccc23)cc1)N1CCCCC1	15µM	n	u	u	u
CCCCNC(=S)NNC(=O)C12CC3CC(CC(C3)C1)C2	n	n	n	n	n
COc1ccc(CNS(=O)(=O)c2ccc3c(c2)N(C(C)=O)CCO3)cc1	n	u	n	n	n
COc1cc(C(=O)NCCCNc2ccc([N+](=O)[O-])cc2)cc(OC)c1OC	u	n	n	n	21µM
CC1=C(C(=O)OCC2CCCCC2)C(c2cccc(F)c2F)CC(=O)N1 (configuration not stated)	x	x	n	x	u
N=C1C(c2nc3ccccc3[nH]2)=C(O)CN1c1ccccc1	u	u	23.1µM	u	u
COc1cccc(N2CCN(Cc3nc4ccccc4c(=O)[nH]3)CC2)c1	n	n	n	n	n
N#CC1=C(N)C(C#N)(C#N)C(c2cccnc2)C2CCCC=C12 (configuration not stated)	7.31µM	x	x	x	x
Cn1c(-c2ccccc2)c[n+]2c1-c1ccccc1C2	n	n	u	n	n
O=C(Cn1nc(-c2ccc(Cl)cc2)ccc1=O)NCCCN1CCN(Cc2ccccc2)CC1	n	n	n	n	u
CN1CCN(C(=O)c2cc(Oc3c(F)c(F)c(F)c(F)c3F)cc(C(=O)N3CCN(C)CC3)c2)CC1	n	n	n	u	n
CCCCn1c(N)c(N(CC(C)C)C(=O)c2cnccn2)c(=O)[nH]c1=O	n	18µM	n	n	n
O=C(COc1ccc(/C=N/NC(=O)CSCc2ccc([N+](=O)[O-])cc2)cc1)NCc1ccco1	23µM	n	n	u	n
Cc1cccc(C(=O)CC(=O)c2cc(Cl)ccc2O)c1	n	n	u	u	9.2µM
CCN(CC)c1ccc2cc(-c3nc4ccccc4n3C)c(=O)oc2c1	u	0.58µM	0.23µM	u	0.41µM
N#Cc1c(-c2ccc(F)cc2)cc(-c2cccs2)nc1SCC(=O)O	n	u	n	23.1µM	n
SMILES	ELG1 repair inh	SW480 rerep	KB-3-1 cytotox	MCF10A rerep	KB-V1 MDR tox
O=C(Cc1ccccc1)Nc1ccc(C(=O)NCC2COc3ccccc3O2)cc1 (configuration not stated)	n	n	n	n	n
Cn1cccc/c1=N\c1cccc[n+]1C	18.3µM	u	n	n	n
CCOc1ccc(OCc2ccc(C(=O)N3CCc4ccccc4C3)o2)cc1	u	n	n	u	n
COc1ccc(CNC(=O)CCSCc2ccccc2Cl)c(OC)c1	n	n	n	n	n
CCN(CC(=O)Nc1ccccc1C(F)(F)F)C(=O)c1ccc2c(c1)NC(=O)CS2	n	u	n	n	n
Cc1nc2ccccn2c1C(=O)N/N=C/c1cc(C)n(-c2ccc(Cl)cc2)c1C	u	n	n	n	n
COc1cc(NC(=O)COc2ccc(-n3ccnc3)cc2)cc(OC)c1	u	n	u	n	u
Cc1nc(SC2CC(=O)N(c3cc(Cl)cc(Cl)c3)C2=O)nc2c1CCCC2 (configuration not stated)	n	n	n	n	n
COc1ccc2nc(NC(=O)C3CCCN(S(=O)(=O)c4cccs4)C3)sc2c1 (configuration not stated)	u	n	n	n	n
COc1ccc(-n2nc(C(=O)NCC(=O)N3CCN(c4ccccc4)CC3)c3ccccc3c2=O)cc1OC	n	n	n	n	n
O=C(c1cc(N2C(=O)C3C4CCC(C4)C3C2=O)ccc1Cl)N1CCN(c2ccc(F)cc2)CC1 (configuration not stated)	u	n	u	u	2.59µM
Cc1oc(-c2cccs2)nc1CN1CCN(CCC(C)C)C(CCO)C1 (configuration not stated)	n	u	n	23µM	n
CCOC(=O)c1cc2c(OC)ccc(OC)c2n1CC(=O)c1ccccc1	n	u	n	23µM	n
COc1ccc(-c2cc(C)no2)cc1S(=O)(=O)N1CCCCC1	n	n	n	n	n
CCOC(=O)Nc1cccc(OCC(=O)Nc2ccccc2OC)c1	u	n	n	n	21µM
O=C(CCc1nc2ccccc2c(=O)[nH]1)NNC(=O)c1cccc(Cl)c1	n	29.1µM	n	n	u
Fc1ccc(COc2cccc3cccnc23)cc1	u	n	n	n	n
CN(C)c1ccc2nc3ccc(=O)cc-3sc2c1	x	x	u	x	16µM
Cc1ccc(NC(=O)C(C)c2cccc(C(=O)c3ccccc3)c2)cc1O (configuration not stated)	n	n	u	u	6.51µM
O=C(O)CCCC(=O)Nc1ccc(C(=O)N2CCCCC2)c(Cl)c1	n	n	n	n	n
O=C(CCCC(=O)N/N=C\c1ccccn1)N/N=C\c1ccccn1	n	n	n	n	n
CN(CCCN1CCOCC1)Cc1nc(-c2ccccc2)no1	n	n	n	u	n
COC(=O)c1ccccc1NC(=O)C1CCCN(C(=O)c2cnn(-c3ccc(F)cc3)c2-n2cccc2)C1 (configuration not stated)	x	x	u	x	18.4µM
COc1ccc(CCNC(=O)c2cc3c(=O)n4ccccc4nc3n(CCCN3CCOCC3)c2=N)cc1OC	u	u	n	n	n
CCOc1ccccc1NC(=O)c1cnn2c(C(F)F)cc(-c3ccccc3)nc12	x	x	18µM	x	n

Screening data (PubChem BioAssay)
